Experimental data reported in PubChem BioAssay.
Unmarked numbers belong to inactive results. Calls of active or inactive are those of the source. Unless noted, no stated cut-off is given here; in the data, active means inhibition above about 28%; inactive means the rest.

How the values were obtained:
[1] = StAR promoter reporter inhibitors, counter-screen for LRH-1 inverse agonist project, cell-based, luminescence, high throughput (AID 651611); settings: StAR promoter luciferase reporter counterscreen, at 3.6 µM, stronger effect = higher value
[2] = biological target: Nuclear receptor subfamily 5 group A member 2 (Homo sapiens) (UniProt O00482); experiment: LRH-1 (NR5A2) inverse agonists, retest, confirmation, cell-based, luminescence (AID 651613; in the data active means inhibition above about 42%;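 further: HEK293T cells co-transfected with LRH-1 and StAR promoter luciferase reporter; 0% = vehicle wells and 100% = parental cells lacking receptor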); settings: cell-based LRH-1 luciferase reporter, inverse agonism; at 3.6 µM; stronger effect = higher value
Chain of Nuclear receptor subfamily 5 group A member 2 (Homo sapiens) (O00482 whole entry, looked up): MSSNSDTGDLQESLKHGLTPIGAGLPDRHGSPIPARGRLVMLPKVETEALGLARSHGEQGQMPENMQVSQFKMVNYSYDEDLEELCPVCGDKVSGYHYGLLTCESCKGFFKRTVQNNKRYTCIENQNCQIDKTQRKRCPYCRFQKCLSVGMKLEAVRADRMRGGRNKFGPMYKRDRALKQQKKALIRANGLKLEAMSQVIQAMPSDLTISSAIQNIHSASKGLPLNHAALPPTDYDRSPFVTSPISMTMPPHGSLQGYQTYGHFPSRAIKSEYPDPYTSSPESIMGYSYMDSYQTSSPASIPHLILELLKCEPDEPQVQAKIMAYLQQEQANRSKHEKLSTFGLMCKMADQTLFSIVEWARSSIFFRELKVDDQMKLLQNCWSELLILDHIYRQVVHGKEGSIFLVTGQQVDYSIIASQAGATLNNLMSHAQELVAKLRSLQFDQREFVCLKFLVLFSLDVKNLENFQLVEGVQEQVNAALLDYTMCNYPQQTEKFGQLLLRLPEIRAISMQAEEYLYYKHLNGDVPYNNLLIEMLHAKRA

[3] = biological target: Steroidogenic factor 1 (Homo sapiens) (UniProt Q13285); experiment: SF1 (NR5A1) inverse agonists, counter-screen for LRH-1 inverse agonist project, cell-based, luminescence, high throughput (AID 651614; in the data active means inhibition above about 44%;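 further: cells cotransfected with StAR promoter reporter and SF1 expression vector; 0% = vehicle on cells with receptor and 100% = vehicle on cells lacking receptor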); settings: cell-based SF1 luciferase reporter, at 3.6 µM, stronger effect = higher value
Chain of Steroidogenic factor 1 (Homo sapiens) (Q13285 whole entry, looked up, the tested form may be a part): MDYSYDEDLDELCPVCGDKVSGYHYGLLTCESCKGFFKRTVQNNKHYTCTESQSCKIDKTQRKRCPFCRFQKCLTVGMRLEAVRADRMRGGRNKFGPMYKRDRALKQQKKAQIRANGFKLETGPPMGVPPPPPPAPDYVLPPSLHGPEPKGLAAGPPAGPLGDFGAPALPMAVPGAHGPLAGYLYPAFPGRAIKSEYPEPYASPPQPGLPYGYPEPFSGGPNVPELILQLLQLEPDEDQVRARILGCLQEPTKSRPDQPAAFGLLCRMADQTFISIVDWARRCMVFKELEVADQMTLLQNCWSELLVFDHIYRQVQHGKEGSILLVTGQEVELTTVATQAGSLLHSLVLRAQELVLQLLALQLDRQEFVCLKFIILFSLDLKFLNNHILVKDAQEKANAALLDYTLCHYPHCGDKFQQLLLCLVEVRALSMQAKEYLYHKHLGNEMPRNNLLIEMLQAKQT

[4] = VP16 transactivation reporter inhibitors, counter-screen for LRH-1 inverse agonist project, cell-based, luminescence, high throughput (AID 651615; in the data active means inhibition above about 33%); settings: Gal4-VP16 luciferase reporter cells, at 3.6 µM, stronger effect = higher value

Compound | inhibition [1] | inhibition [2] | inhibition [3] | inhibition [4]
CS(=O)(=O)c1ccc(-c2cc(NC=O)c3ncc(-c4ccc(F)cc4)n3c2)cc1 | 13.9% | 56% (active) | 55% (active) | 1.21%
COc1cc(NC(=O)c2ccc([N+](=O)[O-])o2)ccc1NC(=O)c1ccco1 | 28.8% (active) | 62.5% (active) | 67% (active) | -17.9%
COc1ccc(C[C@@H]2OC3(C=CC(=O)C=C3)O[C@H]2Cc2ccc(OC)cc2)cc1 | 37.5% (active) | 68.4% (active) | 66% (active) | 70.6% (active)
CN1CCN(c2ccc(S(=O)(=O)N3CCCCC3)cc2NC(=O)COc2ccc([N+](=O)[O-])cc2)CC1 | 2.36% | 59.6% (active) | 53.1% (active) | 4.16%
Cc1sc2ncnc(NCC(O)c3ccc([N+](=O)[O-])cc3)c2c1C (stereo not drawn) | 15.4% | 51.7% (active) | 53.5% (active) | 42.1% (active)
Cc1cc(OCC(=O)NC2CC2)c2c(C)c(C)c(=O)oc2c1 | 13.4% | 65.4% (active) | 53.2% (active) | -21.9%
Cc1cnc(NC(=O)CCCc2nc3ccccc3s2)s1 | 45.5% (active) | 73.1% (active) | 42.5% | 29.4%
CCCCOc1ccc(Br)cc1CSC(=N)N | 16.4% | 103% (active) | 62.3% (active) | 83.2% (active)
Cc1ccc(-c2csc(NC(=O)C3CCN(S(=O)(=O)c4cccs4)CC3)n2)cc1 | 15.3% | 58.5% (active) | 55.4% (active) | 47.9% (active)
CC(=O)Nc1ccc(C2=CC(=O)CC(C)(C)C2)cc1 | 15.2% | 60.2% (active) | 55.8% (active) | -10.9%
Cc1ccc(NC(=O)CN2C(=O)NC(C)(CC(C)C)C2=O)c(Br)c1 (stereo not drawn) | 15.9% | 55.1% (active) | 61.6% (active) | -6.87%
CC(=O)c1ccc(NC(=O)C(C)O/N=C(\N)c2ccccc2)cc1 (stereo not drawn) | 10.5% | 51.7% (active) | 41.8% | -7.19%
COc1cc([N+](=O)[O-])ccc1NC(=O)Cn1ccsc1=N | 4.07% | 59.9% (active) | 57.6% (active) | -3.33%
O=C(Nc1ccc(Cc2ccncc2)cc1)c1cc(F)c(F)cc1Cl | -0.62% | 44.2% (active) | 37.9% | 10.3%
CN(C)S(=O)(=O)c1cccc(CSCc2cccc(S(=O)(=O)N(C)C)c2)c1 | 7.72% | 59% (active) | 38.9% | 46.1% (active)
CC(C)(C)C(=O)N1CCN(c2ccc(NC(=O)c3ccc([N+](=O)[O-])o3)cc2)CC1 | 11.1% | 59.7% (active) | 68.6% (active) | -12.6%
COc1ccc(C2(C)NC(=O)N(CC(=O)NCCC3=CCCCC3)C2=O)cc1OC (stereo not drawn) | 7.18% | 67.2% (active) | 38.1% | 0.38%
COc1cc2c(cc1OC)CN(C(=O)CN1C(=O)NC3(CCC(C)CC3)C1=O)CC2 (stereo not drawn) | 11.1% | 46% (active) | 46.4% (active) | 7.61%
Cc1ccc(NC(=O)CNNC(=O)c2cccc([N+](=O)[O-])c2)cc1[N+](=O)[O-] | 2.1% | 34.6% | 31.3% | -5.02%
Cc1no[n+]([O-])c1COc1ccccc1/C=N/n1nnnc1N | 7.3% | 48.8% (active) | 43% (active) | -13.9%
Cc1ccc(NC(=O)CSc2nc3ncc(Br)cc3[nH]2)cc1C | 10.7% | 54.5% (active) | 54.1% (active) | 1.21%
CC(C)OC(=O)C(=O)NNc1ccccc1 | 12.3% | 12.2% | 4.1% | 11.9%
CC(=O)N1CCN(c2ccc(NC(=O)c3cccc([N+](=O)[O-])c3)cc2)CC1 | -1.56% | 53.6% (active) | 49.6% (active) | -19.9%
COc1ccc(OC)c(NC(=S)NCc2cccnc2)c1 | 1.82% | 35.9% | 33.3% | 0.37%
O=C(CN1C(=O)NC2(CCOc3ccccc32)C1=O)Nc1cccc([N+](=O)[O-])c1 (stereo not drawn) | 13.7% | 58.6% (active) | 53.6% (active) | -15.2%
O=C1CCN(CCCN2CCC(=O)N(Cc3ccccc3)C2=S)C(=S)N1Cc1ccccc1 | -8.81% | 27.2% | 28.5% | -0.72%
Cc1c(Cl)cccc1NC(=O)CSc1sc2c(O)cc(=O)[nH]c2c1C#N | -3.35% | 25.5% | 29.2% | 6.14%
